± gives the standard deviation of the averaged measurements.
Experiments:
Details in all cases: concentration: 10 µM; 24 h
HCC1569 [1] = assay: cell number relative to DMSO (% of DMSO); higher = more cells (less growth inhibition / toxicity)
Summary of the method: (§1)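 In 384-well plates holding 800 HCC1569 or TDF cells per well in RPMI with 10% FBS, compounds were tested at 10 µM for 24 h at 37 °C in triplicate. Fixation used 3.7% formaldehyde. Staining used a rabbit anti-H1.0 antibody with an AlexaFluor 647 secondary, plus DAPI. Each value, H1.0 nuclear intensity or cell number, is a median of replicates shown as percent of the plate control, and HCC1569 values were smoothed for positional effects.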

TDF [2] = assay: as above
Summary of the method: as §1

TDF [3] = assay: H1.0 immunofluorescence intensity relative to DMSO (% of DMSO); higher = stronger H1.0 induction, active = 120 or more
Summary of the method: as §1

HCC1569 [4] = assay: H1.0 immunofluorescence intensity relative to DMSO (% of DMSO); higher = stronger H1.0 induction, active = 140 or more
Summary of the method: as §1
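For H1.0 immunofluorescence intensity relative to DMSO in this document: TDF is a line of transformed human dermal fibroblasts of mesenchymal origin.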
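For cell number relative to DMSO in this document: TDF denotes transformed human dermal fibroblasts of mesenchymal origin.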

Compound	cell number (HCC1569 [1])	cell number (TDF [2])	H1.0 immunofluorescence intensity (TDF [3])	H1.0 immunofluorescence intensity (HCC1569 [4])
Cl.NCc1c[nH]c(=S)n1[C@H]1CCc2c(F)cc(F)cc2C1	99.6	110	95.9 (inactive)	111 (inactive)
Cl.N[C@@H](Cc1cnc[nH]1)C(=O)O [L-Histidine hydrochloride]	101	109	99 (inactive)	95.8 (inactive)
CC(C)(C)C1(O)CCN2CC3c4ccccc4CCc4cccc(c43)C2C1.Cl (single isomer, unassigned; (+)) [(+)-Butaclamol hydrochloride]	54	49.9	126 (active)	251 (active)
CS(=O)(=O)O.Cc1ccc(NC(=O)c2ccc(CN3CCN(C)CC3)cc2)cc1Nc1nccc(-c2cccnc2)n1 [Imatinib]	93.4	95.8	107 (inactive)	127 (inactive)
CN(C)CCC=C1c2ccccc2C=Cc2ccccc21.Cl [Cyclobenzaprine hydrochloride]	99.3	103	109 (inactive)	110 (inactive)
CC(CS)C(=O)N1CCCC1C(=O)O (stereo not drawn) [Captopril]	98.4 ± 2.9	93.4 ± 4.1	97.6 (inactive)	96.7 (inactive)
COc1c(O)cc2oc(-c3ccc(O)cc3)cc(=O)c2c1O [5,7-dihydroxy-2-(4-hydroxyphenyl)-6-methoxy-4H-chromen-4-one]	92.6	102	88 (inactive)	106 (inactive)
O=C(Nc1ccc(Cl)cc1)C1CCCN(C(=O)c2cccc(-c3ccco3)c2)C1 (stereo not drawn)	86.8	98.7	95.1 (inactive)	116 (inactive)
COc1ccc(C(=O)Nc2sc3c(c2C(N)=O)CCCC3)cc1OC [Flt-3 Inhibitor]	96.7	105	94.7 (inactive)	119 (inactive)
CCOC(=O)c1ncn2c1CN(C)C(=O)c1cc(F)ccc1-2 [Flumazenil]	104 ± 7.3	97.3 ± 3.1	98.2 (inactive)	93.6 (inactive)
COc1ccccc1CNCCCCCCNCCCCCCCCNCCCCCCNCc1ccccc1OC.Cl.Cl.Cl.Cl [Methoctramine tetrahydrochloride]	104	87.6	103 (inactive)	98 (inactive)
CC(=O)NCC1CN(c2ccc(N3CCOCC3)c(F)c2)C(=O)O1 (stereo not drawn) [Linezolid]	104	99.7	93.4 (inactive)	110 (inactive)
Cl.c1ccc2nc(C3=NCCN3)ccc2c1 [BU224 hydrochloride]	101	110	95 (inactive)	100 (inactive)
CCN(CC)CCOc1ccc(C(=C(Cl)c2ccccc2)c2ccccc2)cc1 [Clomiphene]	99.9	88.3	98 (inactive)	116 (inactive)
O=C(CCCCCCc1ccccc1)c1ncc(-c2ccccn2)o1 [7-phenyl-1-[5-(2-pyridinyl)-1,3-oxazol-2-yl]-1-heptanone]	104	104	98.3 (inactive)	107 (inactive)
Cc1cnc(Nc2ccc(OCCN3CCCC3)cc2)nc1Nc1cccc(S(=O)(=O)NC(C)(C)C)c1	67.1	43.3	116 (inactive)	189 (active)
Nc1ncnc2c1ncn2C1OC(C(=O)NC2CC2)C(O)C1O (stereo not drawn) [5'-(N-Cyclopropyl)carboxamidoadenosine]	99.6	95.1	97.8 (inactive)	93.6 (inactive)
O=C(CCCN1CCN(c2ccccn2)CC1)c1ccc(F)cc1 [Azaperone]	98.6	112	96.7 (inactive)	103 (inactive)
CN[C@H](CC(=O)O)C(=O)O [N-Methyl-D-aspartic acid]	104	109	85.2 (inactive)	98.8 (inactive)
O=c1c(-c2ccc(O)cc2)coc2cc(OC3OC(CO)C(O)C(O)C3O)cc(O)c12 (stereo not drawn) [Genistin]	103	104	93 (inactive)	86.4 (inactive)
COc1cc(-c2oc3cc(O)ccc3c(=O)c2O)ccc1O [Geraldol]	85.9	73.9	95.2 (inactive)	99.4 (inactive)
CC(C)=CCC(OC(=O)C=C(C)C)C1=CC(=O)c2c(O)ccc(O)c2C1=O (stereo not drawn) [Shikonin beta,beta-dimethylacrylate]	25.4	83.5	109 (inactive)	114 (inactive)

From the supplement of paper PMC7156485
